Test results published in PubChem BioAssay (NCI).
Compounds without any hit were thinned out: in the full panel of roughly 83,000, 20% have a hit.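 Each cell line was grown in a 96-well plate and treated with one concentration of compound for 48 hours. Values below 10 were considered active.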 Calls of active or inactive are those of the source.

Columns and labels:
Experiment in all cases: NCI-60 one-dose screen, 48 h (100 = growth as untreated, 0 = no growth, -100 = all killed)
Conditions in all cases: 10 µM unless noted
SK-MEL-2 melanoma = test system: SK-MEL-2 melanoma
EKVX NSCLC = test system: EKVX NSCLC
SN12C renal = test system: SN12C renal
UO-31 renal = test system: UO-31 renal
TK-10 renal = test system: TK-10 renal
ACHN renal = test system: ACHN renal
A498 renal = test system: A498 renal
CCRF-CEM leukemia = test system: CCRF-CEM leukemia
MOLT-4 leukemia = test system: MOLT-4 leukemia
SR leukemia = test system: SR leukemia
RPMI-8226 leukemia = test system: RPMI-8226 leukemia
OVCAR-8 ovarian = test system: OVCAR-8 ovarian
OVCAR-5 ovarian = test system: OVCAR-5 ovarian
OVCAR-4 ovarian = test system: OVCAR-4 ovarian
SK-OV-3 ovarian = test system: SK-OV-3 ovarian
IGROV1 ovarian = test system: IGROV1 ovarian
OVCAR-3 ovarian = test system: OVCAR-3 ovarian
NCI/ADR-RES ovarian = test system: NCI/ADR-RES ovarian
HS 578T breast = test system: HS 578T breast

Row | Structure (SMILES) | growth (SK-MEL-2 melanoma) | growth (EKVX NSCLC) | growth (SN12C renal) | growth (UO-31 renal) | growth (TK-10 renal) | growth (ACHN renal) | growth (A498 renal) | growth (CCRF-CEM leukemia) | growth (MOLT-4 leukemia) | growth (SR leukemia) | growth (RPMI-8226 leukemia) | growth (OVCAR-8 ovarian) | growth (OVCAR-5 ovarian) | growth (OVCAR-4 ovarian) | growth (SK-OV-3 ovarian) | growth (IGROV1 ovarian) | growth (OVCAR-3 ovarian) | growth (NCI/ADR-RES ovarian) | growth (HS 578T breast)
1 | COc1cccc(/C=C(/C)c2ccc3cccc(OC)c3[o+]2)c1O | 106% (inactive) | 89.6% (inactive) | 97.3% (inactive) | 88.8% (inactive) | 116% (inactive) | 95.4% (inactive) | 84% (inactive) | 104% (inactive) | 92% (inactive) | 92.1% (inactive) | 93.1% (inactive) | 100% (inactive) | 104% (inactive) | 98% (inactive) | 107% (inactive) | 94.5% (inactive) | 114% (inactive) | 107% (inactive) | –
2 | COc1ccc(C(=O)c2c(N)c(C#N)cn2-c2ccccc2OC)cc1 | 45.3% (inactive) | 48.2% (inactive) | 45.1% (inactive) | 47.9% (inactive) | 83.2% (inactive) | 46.7% (inactive) | 7.39% (active) | 19.9% (inactive) | 30.5% (inactive) | – | 35.9% (inactive) | 55.9% (inactive) | 76.7% (inactive) | 63.3% (inactive) | 45.6% (inactive) | 33.1% (inactive) | 14.6% (inactive) | 13.5% (inactive) | 13% (inactive)
3 | CN1CCN(c2ccc(/C=N/Nc3nc4ccccc4c(=O)n3-c3ccccc3)cc2)CC1 | 107% (inactive) | 100% (inactive) | 103% (inactive) | 95.5% (inactive) | 91.3% (inactive) | 108% (inactive) | – | 105% (inactive) | 104% (inactive) | 93.4% (inactive) | 101% (inactive) | 102% (inactive) | 107% (inactive) | 97.2% (inactive) | 109% (inactive) | 104% (inactive) | 104% (inactive) | 101% (inactive) | 92.5% (inactive)
4 | Cc1c(Cl)cccc1S(=O)(=O)Nc1ccc2c(c1)C(=O)N(C1CCC(=O)NC1=O)C2=O (configuration not stated) | 107% (inactive) | 91.2% (inactive) | 89.4% (inactive) | 44% (inactive) | 75.2% (inactive) | 108% (inactive) | 91.1% (inactive) | 25.5% (inactive) | 3.6% (active) | 97.1% (inactive) | 84.5% (inactive) | 47.8% (inactive) | 97.3% (inactive) | 69.1% (inactive) | 106% (inactive) | 64.1% (inactive) | 105% (inactive) | 73.3% (inactive) | 67.3% (inactive)
5 | CN(C)CCNC(=O)c1ccc(-c2nc3ccc4[nH]ncc4c3c3c2CCC3)cc1 | -22.8% (active) | 15.3% (inactive) | 7.23% (active) | 18.2% (inactive) | 22.1% (inactive) | 12.8% (inactive) | -63.6% (active) | – | 7.28% (active) | -1.05% (active) | -15.7% (active) | 9.58% (active) | 21.4% (inactive) | 10.2% (inactive) | 0.409% (active) | 1.06% (active) | 2.15% (active) | 81.3% (inactive) | -25% (active)
6 | O=C(NNc1nc2cc(F)c(F)cc2n2c(CN3CC4CNCC4C3)ccc12)c1ncccn1 (configuration not stated) | 9.68% (active) | 20% (inactive) | 25.8% (inactive) | 13.6% (inactive) | 16.2% (inactive) | 12.7% (inactive) | 18.7% (inactive) | – | -6.62% (active) | 1.34% (active) | 18.7% (inactive) | 7.54% (active) | 40% (inactive) | 21.6% (inactive) | 7.21% (active) | 14.9% (inactive) | – | – | 71.5% (inactive)
7 | COc1ccc(Oc2ccc(/C=N/NC(=O)CSc3nc4ccccc4c(=O)n3-c3ccc(Cl)cc3)cc2)cc1 | 97.6% (inactive) | 69.4% (inactive) | 52.7% (inactive) | 47.7% (inactive) | 96.5% (inactive) | 7.83% (active) | 72.9% (inactive) | 63.5% (inactive) | 61.7% (inactive) | 72.8% (inactive) | 85.1% (inactive) | 85.7% (inactive) | 81.2% (inactive) | 72.5% (inactive) | 66.3% (inactive) | 48.7% (inactive) | -56.8% (active) | 51.1% (inactive) | -4.46% (active)
8 | COc1cc(/C=C2\C(=O)Nc3ccccc32)ccc1OCc1ccc(Cl)cc1 | 105% (inactive) | 95.3% (inactive) | 103% (inactive) | 81.3% (inactive) | 136% (inactive) | 92.7% (inactive) | 115% (inactive) | 94.9% (inactive) | 93.9% (inactive) | 93.8% (inactive) | 97.5% (inactive) | 102% (inactive) | 101% (inactive) | 99.1% (inactive) | 111% (inactive) | 102% (inactive) | 106% (inactive) | 100% (inactive) | 105% (inactive)
9 | CC/C(=C/c1c(O)cccc1OC)c1ccc2c(OC)cccc2[o+]1 | 107% (inactive) | 97.9% (inactive) | 96.9% (inactive) | 93.5% (inactive) | 121% (inactive) | 99.2% (inactive) | 102% (inactive) | 102% (inactive) | 104% (inactive) | 90.4% (inactive) | 109% (inactive) | 101% (inactive) | 106% (inactive) | 99.7% (inactive) | 97.8% (inactive) | – | – | 99.7% (inactive) | 107% (inactive)
10 | COc1ccc2c(c1)c(CC(=O)[Se]CCC#N)c(C)n2C(=O)c1ccc(Cl)cc1 | 9.95% (active) | -82.5% (active) | -82.6% (active) | -21.7% (active) | -74.7% (active) | 5.57% (active) | -42.9% (active) | 5.22% (active) | 0.134% (active) | 4.36% (active) | 50.9% (inactive) | 6.32% (active) | 29% (inactive) | 31.6% (inactive) | 22.3% (inactive) | -55.6% (active) | -30.7% (active) | -1.67% (active) | -14.2% (active)
11 | COc1ccc(COc2ccc(/C=C3\C(=O)Nc4ccccc43)cc2OC)cc1 | 108% (inactive) | 99.8% (inactive) | 99.6% (inactive) | 80.4% (inactive) | 113% (inactive) | 92.4% (inactive) | 110% (inactive) | 104% (inactive) | 102% (inactive) | 102% (inactive) | 104% (inactive) | 101% (inactive) | 99.9% (inactive) | 99.8% (inactive) | 119% (inactive) | 107% (inactive) | 115% (inactive) | 106% (inactive) | 105% (inactive)
12 | NC(N)=Nc1ccc(Oc2cccc(NC(N)=Nc3ccc(I)cc3F)c2)cn1 | 86.8% (inactive) | 63% (inactive) | 39.4% (inactive) | 83.8% (inactive) | 71.3% (inactive) | 94.9% (inactive) | 49% (inactive) | 43.2% (inactive) | 42.8% (inactive) | – | 34.1% (inactive) | 77.6% (inactive) | 49% (inactive) | 66.6% (inactive) | 67.2% (inactive) | 39.7% (inactive) | 41.7% (inactive) | 95.2% (inactive) | 53.3% (inactive)
13 | NC(N)=Nc1ccc(Oc2cccc(NC(N)=Nc3ccc(I)cc3F)c2)cc1 | 85.9% (inactive) | 71.6% (inactive) | 54.3% (inactive) | 95.7% (inactive) | 85.7% (inactive) | 101% (inactive) | – | 77.3% (inactive) | 78.9% (inactive) | 48.1% (inactive) | 62.3% (inactive) | 90.5% (inactive) | 65.5% (inactive) | 81.3% (inactive) | 70.1% (inactive) | – | 75.7% (inactive) | 100% (inactive) | 61.1% (inactive)
14 | COc1ccccc1NC1=C(Cl)C(=O)c2nc(C)ccc2C1=O | 78.8% (inactive) | 28.5% (inactive) | -49.5% (active) | -65.7% (active) | 148% (inactive) | -99.9% (active) | 71.8% (inactive) | -4.94% (active) | -39% (active) | -27.9% (active) | -30.4% (active) | 9.87% (active) | 78.9% (inactive) | -98.2% (active) | 88.3% (inactive) | -83.5% (active) | -85.9% (active) | 7.08% (active) | 72.1% (inactive)
15 | O=C1CCC(N2C(=O)c3ccc(NS(=O)(=O)c4ccccc4OC(F)(F)F)cc3C2=O)C(=O)N1 (configuration not stated) | 83.7% (inactive) | 78.8% (inactive) | 47.8% (inactive) | 3.53% (active) | 63.4% (inactive) | 87.5% (inactive) | 28.5% (inactive) | 13.2% (inactive) | 2.34% (active) | – | 61% (inactive) | 10.9% (inactive) | 85.3% (inactive) | 22.8% (inactive) | 82.3% (inactive) | 23.5% (inactive) | 86.2% (inactive) | 19.7% (inactive) | 13.7% (inactive)
16 | O=C(NCCN1CCCC1)c1ccc(-c2nc3ccc4[nH]ncc4c3c3c2CCCC3)cc1 | 10.1% (inactive) | 24% (inactive) | 8.98% (active) | 43.3% (inactive) | 27.3% (inactive) | 15.8% (inactive) | -80% (active) | 9% (active) | -26% (active) | -24.4% (active) | -15% (active) | 10.9% (inactive) | 23.5% (inactive) | 16% (inactive) | 0.026% (active) | – | 1.47% (active) | 93.2% (inactive) | -1.99% (active)
17 | O=C(NCCn1ccnc1)c1ccc(-c2nc3ccc4[nH]ncc4c3c3c2CCCC3)cc1 | 45.3% (inactive) | 87.6% (inactive) | 81.6% (inactive) | 92.4% (inactive) | 77.7% (inactive) | 88.4% (inactive) | 73.5% (inactive) | 19.5% (inactive) | 29.1% (inactive) | – | 77.6% (inactive) | 77.2% (inactive) | 93.9% (inactive) | 66.3% (inactive) | 63.1% (inactive) | 62.8% (inactive) | 36.7% (inactive) | 102% (inactive) | –
